# In PubChem BioAssay (NCI):
# The panel holds about 83,000 compounds, 20% with a hit somewhere; the sample as a whole holds those more often.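 Plates (96-well) were seeded with cells, treated with compound at one concentration, and incubated for 48 hours before percent growth was determined.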 Values without a mark were called inactive. Activity calls are given as the source filed them. Rule for the calls: active = growth percent below 10; inactive = the rest.
# Test system: HL-60(TB) leukemia
# Experiment: NCI-60 one-dose screen, 48 h (100 = growth as untreated, 0 = no growth, -100 = all killed)
# Settings: 10 µM unless noted
row,Structure (SMILES),growth
1,CC1CCCCN1CCCNC(=O)c1ccc2c(c1)sc1nc(-c3ccc(F)cc3)cn12 (stereo not given),74.1%
2,CCOC(=O)Oc1c(OC)cc(C(=O)O[C@@H]2C[C@@H]3CN4CCc5c([nH]c6cc(OC)ccc56)[C@H]4C[C@@H]3[C@H](C(=O)OC)[C@H]2OC)cc1OC,-27.7% (active)
3,CN1CCC(CNc2ccc3ncc(-c4cccc(OC(F)(F)F)c4)n3n2)CC1,-37.1% (active)
4,CC(=O)c1cccc(N(C)S(=O)(=O)c2ccc(C)cc2)c1,88.8%
5,COc1ccc(-c2ccc(-c3ccc(C(=N)N)cn3)s2)cc1OC,94.9%
6,CN(Cc1cc(Br)cc(Br)c1O)Cc1cc(Br)cc(Br)c1O,22.7%
7,O=C1/C(=C\c2cccnc2)SC(=S)N1CCc1ccc(O)cc1,18%
8,COc1ccc(OC)c2c1CCC1(C2)NC(=O)NC1=O (stereo not given),111%
9,C[C@@H]1CC[C@@H]2[C@@H]1[C@H](OC(=O)/C=C/c1ccccc1)[C@]1(C3CCCCC3)C[C@@H](NC(=O)CO)[C@@]2(C)O1,104%
10,CCN(CC)C(=S)SCCO,102%
11,CCC(O)C(C)(C)C (stereo not given),114%
12,Oc1cccc2oc(=S)[nH]c12,121%
13,O=C1NC(=O)C(CSc2ccccc2)(c2ccccc2)N1 (stereo not given),99.9%
14,COc1cc(C2CC(C3C(=O)N(C)C(=O)N(C)C3=O)=NN2C=O)cc(OC)c1OC (stereo not given),104%
15,CCCCCCCCCCC/C=C\C[C@H](O)C/C=C1/C(=O)C=C[C@@H]1C/C=C\CCCC(=O)OC,-20% (active)
16,CCCCNC(=O)c1ccc(OCC)cc1,99.5%
17,O=C(/C=C/c1cccc([N+](=O)[O-])c1)c1ccc(O)c(CN2CCN(c3cc4c(cc3F)c(=O)c(C(=O)O)cn4C3CC3)CC2)c1,8.41% (active)
18,CCOC(=O)c1cc(Cl)c(O)c(Cl)c1,64.9%
19,O=C1C=CC2=C3c4cc(O)c(O)cc4CC3(O)COC2=C1O (stereo not given),102%
20,COc1cc(CCn2nnc3c(NCCCCO)ncnc32)cc(OC)c1,133%

row,Structure (SMILES),growth
1,COCn1c(C(=O)OC)cc2oc(/C=C3/SC(=S)N(N)C3=O)cc21,76.9%
2,CC(=O)N1N=C(c2ccc(F)cc2)CC1c1sc(N(C)Cc2ccccc2)nc1Cl (stereo not given),109%
3,COc1cc2c(Nc3ccc(NC(=O)Nc4ccc(Cl)c(C(F)(F)F)c4)c(Cl)c3)ncnc2cc1OCCCN1CCN(C)CC1,-56.4% (active)
4,O=C(CCl)Nc1ccc2c(c1)C(=O)c1ccc(NC(=O)CCl)cc1C2=O,-59.7% (active)
5,Cc1nc2cc(Nc3nc(N4CCCCC4)nc(N4CCOCC4)n3)ccc2n1Cc1ccccc1,75%
6,CS(=O)(=O)c1ccc(-c2[nH]c3ccc(F)cc3c2/C=N/NC(N)=S)cc1,-50.2% (active)
7,c1cc2nc(-c3cn[nH]c3)c3c(c2cc1-c1cn[nH]c1)C1CCC3C1 (stereo not given),84.3%
8,CCOC(=O)c1c2c(n3c1NCC3)-c1ccccc1C2=O,86.8%
9,CCOC(=O)c1cc(/C=C/c2ccc(Cl)cc2Cl)on1,74.2%
10,O=C1C[C@H](Sc2nc(-c3ccc(F)cc3)cc(C(F)(F)F)n2)[C@H]2CO[C@@H]1O2,46.9%
11,COc1cccc(-c2nn(-c3ccccc3)cc2-c2ccnc(NCCCN)c2)c1,39.6%
12,COc1ccc(C2C(N)=NNC2c2cccc(O)c2)cc1 (stereo not given),97.9%
13,O=C(Nc1ccc(Nc2ncccn2)cc1)NC1C=c2ccccc2=CC1 (stereo not given),74.1%
14,Nc1ncnc2c1N=C(c1ccc(F)cc1)CC(c1cccc(Nc3ccnc4cc(Cl)ccc34)c1)N2 (stereo not given),83.6%
15,COc1ccc2cc(Cn3cc[n+](Cc4ccc5ccccc5c4)c3)ccc2c1,-46.6% (active)
16,CCOC(=O)N1C/C(=C/c2ccc(F)cc2)C(=O)/C(=C/c2ccc(F)cc2)C1,4.58% (active)
17,CC1(C)N=C(N)N=C(N)N1c1ccc(F)c(C(F)(F)F)c1,13.4%
18,O=C(Nc1ccccc1)Oc1cccc2cccnc12,57.3%
19,COc1ccc(/C(C#N)=C/c2nc3c(N4CCOCC4)nc(Cl)nc3n2C)cc1OC,-28% (active)
20,COc1ccc(/C=C/C(=O)c2ccc3cc(OC)c(OC)cc3c2)cc1OC,44.7%
